Source: PubChem BioAssay AID504467 (National Center for Advancing Translational Sciences (NCATS), 2011)
Screen size: about 330,000 compounds; about 7,700 (2.3%) were called active. Not shown: some 26% with an inconclusive outcome. The call rests on the fitted dose curve; in most records, active means well fitted inhibition curve with a large enough effect; inconclusive means small, poorly fitted or top-dose-only effect, or effect the other way; inactive means flat fitted curve, though single readings scatter. The list comes from a sample in which actives are over-represented; it also holds similar structures and randomly drawn compounds.

assay: qHTS screen for small molecules that inhibit ELG1-dependent DNA repair in human embryonic kidney (HEK293T) cells expressing luciferase-tagged ELG1; details: HEK293T ELG1-luciferase reporter, luminescence, 16 h, DNA damage induced by 5-fluorouridine; series mostly up to 46.1 µM; activity change, negative = inhibition: at the top concentration; further: nearly all actives have a fitted effect of over 55% in size
Method in brief: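 Luminescence from the luciferase reporter, measured 30 min after ONE-Glo reagent at room temperature, was the read-out. Beforehand, 2,000 cells per well were exposed for 16 hr at 37 °C to 5-fluorouridine together with compound or vehicle.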
On the % scale 0 is the no-effect control and ±100 the full control effect; potency means the concentration at half of the fitted maximal effect.

SMILES	activity change, negative = inhibition	Potency
CN(C)CCCNC(=O)c1ccc2[nH]c3ccccc3c2c1	-10.4% (inactive)	
COc1ccccc1-n1cnc2cc(C(=O)NCC3CCCO3)ccc21 (stereo unspecified)	11.5% (inactive)	
Cc1onc(-c2ccc(Cl)cc2)c1-c1ccnn1S(=O)(=O)c1ccc(Cl)cc1		14.6 µM (active)
CCCN1CCn2c3c(c4cc(Br)ccc42)CCCC31 (stereo unspecified)	4.36% (inactive)	
Cc1nc(NC(=O)c2cccc(Cl)c2)sc1-c1csc(Nc2cccc(Cl)c2)n1	-16.5% (inactive)	
COc1ccccc1C(=O)N(Cc1ccc(C)o1)C1CCS(=O)(=O)C1 (stereo unspecified)	6.35% (inactive)	
CC(C)C(NC(=O)c1c(F)cccc1F)C(=O)NCc1ccncc1 (stereo unspecified)	-10.4% (inactive)	
Cn1ccsc1=NC(=O)c1cc(S(=O)(=O)N2CCOCC2)ccc1Cl	10.7% (inactive)	
CC(Sc1nnc(-c2ccccc2F)n1C1CC1)C(N)=O (stereo unspecified)	2.76% (inactive)	
O=C(CN1CCN(c2cccc(Cl)c2)CC1)Nc1ccc(S(=O)(=O)N2CCOCC2)cc1		18.3 µM (active)
COc1ccccc1C(CNC(=O)c1ccc(C)c(S(=O)(=O)N2CCCCC2)c1)N(C)C (stereo unspecified)	7.46% (inactive)	
CC(C)N(C(=O)CN1CCN(S(=O)(=O)c2ccc(Br)s2)CC1)C(C)C	-6.18% (inactive)	
Cc1noc(C)c1CSCC(=O)N(CCC(C)C)c1c(N)n(Cc2ccccc2)c(=O)[nH]c1=O	3.47% (inactive)	
CCN(CC(=O)Nc1ccc2c(c1)OCO2)S(=O)(=O)c1ccccc1	1.72% (inactive)	
O=C(CCCC(=O)N1CCN(c2cccc(Cl)c2)CC1)c1ccccc1	5.86% (inactive)	
O=C(Nc1nnc(-c2ccccc2)o1)c1cc(-c2cccs2)nc2ccccc12	-10.2% (inactive)	
Cc1ccc2c(CN3CCN(S(=O)(=O)c4ccccc4C(F)(F)F)CC3)cc(=O)oc2c1		17.8 µM (active)
Cc1ccc(C(=O)OCC(=O)N2CCCCCC2)cc1S(=O)(=O)N1CCOCC1	6.02% (inactive)	
CCc1cc2c(NC3CCCC3)ncnc2s1	4.18% (inactive)	
O=C(NCc1cccs1)C1CCN(S(=O)(=O)c2ccc(Cl)cc2)CC1	8.41% (inactive)	
O=C(CCCCCn1c(=S)[nH]c2cc3c(cc2c1=O)OCO3)N1CCN(c2ccc(F)cc2)CC1	2.97% (inactive)	

SMILES	activity change, negative = inhibition	Potency
CCC(=O)OCCNc1nc(-c2ccccc2)nc2ccccc12	-11% (inactive)	
CN1CCN(c2nc(Nc3ccc(O)cc3)nc3ccccc23)CC1	17.4% (inactive)	
O=C(NC1CCCC1)C(c1ccco1)N(C(=O)c1ccco1)c1ccc(F)cc1 (stereo unspecified)	-2.68% (inactive)	
CCCOc1ccc(C(=O)C(CCC(CNCC)C(=O)c2ccc(OCCC)cc2)CNCC)cc1 (stereo unspecified)		23.1 µM (active)
CC(C)CCn1c(CN(C)Cc2ccccc2)nc2c1c(=O)n(C)c(=O)n2C		20.6 µM (active)
CCC(=O)Nc1nc(C)c(C(=O)Nc2cccc(Cl)c2)s1	4.34% (inactive)	
Cc1ccc(C2=NN(C(=O)COc3ncnc4ccccc34)C(c3ccco3)C2)cc1 (stereo unspecified)	6.64% (inactive)	
O=C1C=C(c2ccnc3cc(Cl)ccc23)C[C@@H](c2ccc3c(c2)OCO3)C1	5.67% (inactive)	
Cn1c(SCC(=O)N2CCCc3ccccc32)nc2ccccc2c1=O		16.4 µM (active)
CSCCC(NS(=O)(=O)c1ccc(C)cc1)C(=O)NCCc1c[nH]c2ccccc12 (stereo unspecified)	-7.72% (inactive)	
Cc1ccc(-c2cc(C(=O)Nc3nn[nH]n3)c3ccccc3n2)c(C)c1	14.1% (inactive)	
O=C(NCCCN1CCOCC1)c1cn(-c2ccccc2)nc1-c1ccc(F)cc1	-4.58% (inactive)	
COC(=O)c1ccc(CSc2ccc(S(=O)(=O)N3CCCCC3)cn2)cc1	14.1% (inactive)	
CN1CCN(C(c2cc3cc4c(cc3[nH]c2=O)OCCO4)c2nnnn2C2CCCC2)CC1 (stereo unspecified)	0.478% (inactive)	
Cc1ccc(CNC(=O)Cn2cnc3c(NCc4ccccc4)ncnc32)o1	-20.6% (inactive)	
COc1ccc(Cl)cc1NC(=O)COC(=O)c1ccc(Br)o1	22.8% (inactive)	
CCOC(=O)C1=C(C)Nc2nc3ccccc3n2C1c1cccs1 (stereo unspecified)	-0.153% (inactive)	
O=C(Cc1ccccc1)Nc1ccc(NC(=O)c2cccnc2)cc1	2.94% (inactive)	
O=[N+]([O-])c1ccc(O)c(/C=N/Nc2ccccc2[N+](=O)[O-])c1		18.3 µM (active)
Cn1cc(/C=C/c2nc3ccccc3c(=O)n2-c2cccc([N+](=O)[O-])c2)c2ccccc21	5.73% (inactive)	
COc1cccc(NC(=O)CSc2nnc(C3CCCCC3)n2N)c1	19.8% (inactive)	

SMILES	activity change, negative = inhibition	Potency
CCCC(=O)Nc1cccc(NC(=S)NC(=O)C(C)Oc2ccc(Cl)cc2Cl)c1 (stereo unspecified)		20.6 µM (active)
CCC(C)n1c(-c2cc(OC)c(OC)c(OC)c2)nc2nc3ccccc3nc21 (stereo unspecified)		14.6 µM (active)
O=C(NNC(=O)c1cccc(S(=O)(=O)Nc2ccc(Cl)cc2)c1)c1ccc(=O)[nH]c1	1.65% (inactive)	
C[C@H](CO)N1C[C@H](C)[C@@H](CN(C)Cc2ccc(-c3ccccc3)cc2)Oc2ccc(NC(=O)Cn3cnnn3)cc2C1=O	-17.5% (inactive)	
COCCOC(=O)c1[nH]c2c(c1C)C(=O)CC(c1ccc(OC)cc1)C2 (stereo unspecified)	-3.68% (inactive)	
COc1ccccc1/C=N\Nc1cc(C)nc(-n2nc(C)cc2C)n1		23.1 µM (active)
CCCn1c(C2CCCN2c2nc(-c3ccc(OC)cc3)cs2)nc2ccccc21 (stereo unspecified)	-17.3% (inactive)	
CC(=O)c1ccc(N2CCN(C(=O)c3ccc(Cl)c(S(=O)(=O)NC4CC4)c3)CC2)c(F)c1	-29.7% (inactive)	
O=C(COC(=O)c1ccccc1Cl)NC1CCCCCCC1	13.9% (inactive)	
COc1cccc(NC(=S)NCCCN2CCOCC2)c1	16.7% (inactive)	
CC(C(=O)c1ccc(-c2ccccc2)cc1)[n+]1cccc(Br)c1 (stereo unspecified)	1.43% (inactive)	
CC(C)(c1ccccc1)c1ccc(OCCN2CCCC2)cc1	3.08% (inactive)	
O=c1[nH]c(NCCO)nnc1Cc1ccc(Cl)cc1	-2.82% (inactive)	
Cc1nc2ccccn2c(=O)c1NC(=O)c1cccs1	7.29% (inactive)	
CC(Cc1cccs1)N(Cc1ccc(Cl)cc1)C(=O)c1ccncc1 (stereo unspecified)	-6.31% (inactive)	
Cc1c(Cl)c([N+](=O)[O-])nn1Cc1ccc(C(=O)N/N=C\c2cc(Cl)ccc2O)o1		5.17 µM (active)
COc1cccc(CNC(=O)CCC2CCCN(C(=O)c3ccc(F)c(Cl)c3)C2)c1 (stereo unspecified)	-27.6% (inactive)	
COc1cc(CN2CCCC(C(=O)c3ccc(SC)cc3)C2)cc(Cl)c1O (stereo unspecified)	-21% (inactive)	
COc1ccc(CN(C)C(=O)Cc2c[nH]c3ccccc23)c(OC)c1OC	-12.6% (inactive)	
